High-throughput results as filed in PubChem BioAssay.
HCMV antiviral: inhibitors of human cytomegalovirus; HFF cells, HCMV-luciferase reporter, 72 h; stronger effect = lower value; activity change, negative = inhibition, % at 57.5 µM; 4.5% of 410,000 active; AID 1259415; in the data active = activity change below about -60%; inconclusive = no clear call, values can overlap the other calls; inactive = above about -39%
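Cell-based, HFFs, 1000 cells/well, 16 h 37C; cpds in DMSO + HCMV-luc, MOI 1 PFU/cell; 72 h 37C; OneGlo luminescence after 5 min RT; norm. to buffer vs Salinomycin 10uM.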
Lassa entry inh: blocks Lassa virus binding to or entry into cells; Lassa virus pseudotype entry inhibition, cell reporter; Potency, µM (doses to about 37.9 µM), most hits filed as inhibitors; 1.2% of 300,000 active; AID 540256; calls by dose curve; tested in HEK293 cells; also: nearly all actives have a fitted effect of over 50% in size
HCV inh: blocks hepatitis C virus; Huh7.5.1 HCVcc-Cre infection, luciferase reporter, 44 h; Potency, µM (titrated, usually from 41.8 µM), actives largely listed as inhibitors; 3.4% of 340,000 active; active = well fitted inhibition curve with a large enough effect; inconclusive = small, poorly fitted or top-dose-only effect, or another doubt; inactive = no such curve, though single readings can be large or run the other way
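Cells (1,000/well) were plated 4 h before compound, then infected with HCVcc-Cre virus (~0.5 moi). After 44 h further culture, infection was read as luciferase luminescence following a 15 min substrate incubation at room temperature.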
FMDV inh: antivirals against foot and mouth disease virus; Potency, µM (top dose mostly 57.9 µM), usual class: inhibitors; 1.2% of 410,000 active; FMDV antiviral cell-based qHTS; calls by dose curve; tested in HEK293T cells; also: read-out not given here; nearly all actives have a fitted effect of over 45% in size
Marburg entry inh: Marburg virus entry inhibition. 1.8% of 300,000 active. Marburg virus pseudotyped entry inhibition, cell reporter. Potency, µM (top dose mostly 37.8 µM), most hits filed as inhibitors. AID 540276; calls by dose curve; tested in HEK293 cells
Of the large screens only hits and unclear results are named; the others gave an inactive call; ! = a repeat was not active. This is a sample that favours compounds with a hit; in the whole collection about 7.9% have one here.

CCc1nn(-c2ccccc2)c(=S)c2ccccc12	HCMV antiviral -63.1, HCV inh inconclusive
CC(/C=C/c1ccccc1)=N\NC(=O)c1ccc2c(c1)OCCO2	Lassa entry inh inconclusive, HCV inh inconclusive, Marburg entry inh inconclusive
COc1ccc(N2C(=O)N3[C@H](c4ccccc4)[C@@H](C)C[C@H]4c5ccccc5C[C@]43C2=O)cc1	none (no result: HCMV antiviral, Lassa entry inh, HCV inh, FMDV inh)
O=C1CN(/N=C/c2ccc([N+](=O)[O-])o2)C(=O)N1	Lassa entry inh inconclusive, HCV inh 25µM, Marburg entry inh inconclusive
Cc1ccc(C(CNS(=O)(=O)c2ccc([N+](=O)[O-])cc2)N2CCN(C)CC2)cc1 (configuration not stated)	Lassa entry inh inconclusive, HCV inh 11µM, Marburg entry inh inconclusive
C#CCN(C[C@H]1[C@H](OC(=O)NC2CCCC2)[C@H](OC(=O)NC2CCCC2)C[C@@H](C(=O)OC)[C@H]1C(=O)OC)S(=O)(=O)c1ccc(C)cc1	FMDV inh inconclusive (no result: Lassa entry inh, HCV inh, Marburg entry inh)
COCCn1c(C)cc(C2=NNC(=Nc3ccc(Cl)cc3Cl)SC2)c1C	Marburg entry inh inconclusive
COc1ccc(Cl)cc1C(=O)Nc1ccc2c(c1)OCO2	HCV inh 11µM
CC[C@]12c3[nH]c4cc(-c5ccco5)ccc4c3CCN1C(=O)[C@@H](CC(=O)NCc1ccc(OC)c(OC)c1)C[C@@H]2C(=O)N1CCN(C(=O)c2ccco2)CC1	HCV inh inconclusive (no result: Lassa entry inh, Marburg entry inh)
N=c1c2c(-c3ccccc3)c(-c3ccccc3)n(Cc3ccco3)c2ncn1Cc1ccccc1	none
O=C(Nc1csc([N+](=O)[O-])c1)Nc1c(Cl)cccc1Cl	HCMV antiviral -76.4 (no result: Lassa entry inh, Marburg entry inh)
O=C(C1CCCCC1)N1CCN(S(=O)(=O)c2ccc(Br)cc2)CC1	Lassa entry inh 18µM, FMDV inh inconclusive, Marburg entry inh inconclusive
COC(=O)C1=C(C)N(Cc2ccc(C(F)(F)F)cc2)C(=NCc2ccc3c(c2)OCO3)NC1c1ccccc1 (configuration not stated)	HCMV antiviral -99.6 (no result: Lassa entry inh, HCV inh, FMDV inh, Marburg entry inh)
COCCCN1C(=O)c2[nH]nc(-c3ccccc3O)c2C1c1ccc(Cl)cc1 (configuration not stated)	Lassa entry inh inconclusive, HCV inh inconclusive, FMDV inh inconclusive, Marburg entry inh inconclusive
CCC(CC)C(=O)Nc1cccc(C(=O)Nc2ccc(S(=O)(=O)Nc3ccc(C)cc3)cc2)c1	HCMV antiviral -97, Lassa entry inh inconclusive, HCV inh 16µM, FMDV inh inconclusive, Marburg entry inh inconclusive
COc1ccc(/C=C/c2c(-c3ccccc3OC)sc3ccccc23)cc1OC	HCV inh inconclusive (no result: Lassa entry inh, Marburg entry inh)
CN(Cc1ccccc1Cl)C(=O)CCNC(=O)c1ccco1	HCV inh inconclusive
COc1ccc2c(C)cc(N3CCOCC3)nc2c1	Lassa entry inh inconclusive, HCV inh 25µM
Cc1cccc(C)c1NC(=O)C1N=Cc2ccccc2N=C1c1cccc(Br)c1 (configuration not stated)	none (no result: Lassa entry inh, HCV inh, FMDV inh, Marburg entry inh)
CNc1ccc(-c2ccccc2CO)cn1	none (no result: Lassa entry inh, HCV inh, Marburg entry inh)
CC(NC(=O)CN(C)CC(=O)Nc1cccc(F)c1)c1ccccc1 (configuration not stated)	none
Cc1ccc(CN2CCC(=O)N(Cc3ccccn3)CC2)c(C)c1	none (no result: HCMV antiviral, Lassa entry inh, HCV inh, Marburg entry inh)
CCn1c(-c2ccccc2F)nc2cc(C(=O)NCc3ccc(C)o3)cc(NC(C)=O)c21	none (no result: HCMV antiviral, Lassa entry inh, HCV inh, Marburg entry inh)
O=C(CCc1ccc(S(=O)(=O)N2CCOCC2)cc1)N/N=C/c1ccc(O)c(O)c1O	HCMV antiviral -98, FMDV inh 40µM
COc1ccc(Cn2c(=O)[nH]c3cc(C(=O)N4CCN(Cc5ccccc5)CC4)ccc3c2=O)cc1	HCMV antiviral -63, HCV inh inconclusive, FMDV inh 14µM, Marburg entry inh inconclusive
Cc1sc2ncnc(NCC(O)c3ccc([N+](=O)[O-])cc3)c2c1C (configuration not stated)	HCMV antiviral -78.5, Lassa entry inh inconclusive, HCV inh 11.2µM, FMDV inh inconclusive, Marburg entry inh inconclusive
Clc1ccc(-n2nnnc2-c2ccno2)cc1	none
COc1ccc(N(C)S(=O)(=O)c2cccc(C(=O)NCC3CCCO3)c2)cc1 (configuration not stated)	HCMV antiviral inconclusive, Lassa entry inh inconclusive
CCOc1ccccc1NC(=O)c1nc(S(=O)(=O)Cc2ccccc2)ncc1Cl	HCMV antiviral -109, HCV inh inconclusive, FMDV inh 32µM (no result: Lassa entry inh, Marburg entry inh)
Cc1ccccc1OCC(O)Cn1c(=N)n(CCN2CCOCC2)c2ccccc21 (configuration not stated)	HCMV antiviral inconclusive, HCV inh inconclusive, FMDV inh inconclusive, Marburg entry inh inconclusive
COCCNS(=O)(=O)c1ccc(C2CNC(=O)C2)cc1 (configuration not stated)	none (no result: Lassa entry inh)
CCOC(=O)c1cn2nc(N3CCCC3)ccc2n1	Lassa entry inh 1.4µM, Marburg entry inh 3.5µM
c1cncc(-c2ccc3ncnc(NCc4cccs4)c3c2)c1	none (no result: Lassa entry inh, HCV inh, Marburg entry inh)
c1ccc(CCc2ccccc2-c2nc(-c3cccnc3)no2)cc1	HCV inh 7.1µM, FMDV inh inconclusive, Marburg entry inh inconclusive
COC(=O)c1cn([C@H]2C[C@@H](C(=O)N3CCCCCC3)N(Cc3ccsc3)C2)nn1	none (no result: HCMV antiviral, Lassa entry inh, HCV inh, Marburg entry inh)
CN(C(=S)NC(=O)Cc1ccccc1)c1ccccc1	HCMV antiviral -66.6
Cn1c(/C(C#N)=C/c2ccc(C(F)(F)F)cc2)nc2ccccc21	none (no result: HCV inh, Marburg entry inh)
O=S(=O)(Nc1ccc(Cc2ccncc2)cc1)c1ccc(Br)s1	HCMV antiviral inconclusive, Lassa entry inh inconclusive, Marburg entry inh inconclusive
CCNC(=O)C1(C)CCCN(C(=O)COc2ccc(Cl)cc2Cl)C1 (configuration not stated)	none (no result: Lassa entry inh, HCV inh, FMDV inh, Marburg entry inh)
Cc1cc(NCC2CCCCC2)nc2ccccc12	HCV inh inconclusive, Marburg entry inh 1µM (no result: Lassa entry inh)
CCOc1ccc(NC(=O)C2CCCN2S(=O)(=O)c2ccc3c(c2)C(C)(C)C(=O)N3C)cc1 (configuration not stated)	HCV inh inconclusive, FMDV inh inconclusive (no result: Lassa entry inh, Marburg entry inh)
C[C@H](C(=O)N[C@H](CO)c1ccccc1)N1Cc2ccc(N3CCOCC3)nc2C1=O	none (no result: Lassa entry inh, HCV inh, FMDV inh, Marburg entry inh)
CCSC1=C(C#N)C(c2ccccc2OC)CC(=O)N1 (configuration not stated)	HCMV antiviral -74.9 (no result: Lassa entry inh, Marburg entry inh)
CCc1ccc(NC(=O)c2ccc(F)c(S(=O)(=O)N3CCC4(CC3)OCCO4)c2)cc1	HCMV antiviral -90, Lassa entry inh inconclusive (no result: HCV inh, Marburg entry inh)
CN(C)CC(C)(C)CNC(=O)C1CCN(CCCc2ccccc2)CC1	HCV inh 12.6µM (no result: Lassa entry inh, Marburg entry inh)
COc1ccccc1CNC(=O)c1nn(C)c2c1CS(=O)(=O)c1ccccc1-2	HCMV antiviral active
Cc1cc(C)c2nc(NNC(=O)c3ccc(S(=O)(=O)N4CCCC(C)C4)cc3)sc2c1 (configuration not stated)	HCMV antiviral -98.5, Lassa entry inh inconclusive, HCV inh 7.94µM, FMDV inh inconclusive, Marburg entry inh inconclusive
CCCCOc1ncnc2c1[nH]c1ccc(OCC)cc12	none
Cc1ccc2c(c1)Oc1ccc(NC(=O)CCCl)cc1C(=O)N2	HCMV antiviral -90.5, HCV inh inconclusive (no result: Lassa entry inh, Marburg entry inh)
CCc1ccc(CNc2ccc3c(c2)ncn3C(C)(C)C)cc1	HCMV antiviral -64!, Lassa entry inh 1.8µM, Marburg entry inh 10µM
O=c1[nH]c(=S)[nH]c(O)c1N=Nc1ccc(SC(F)F)cc1	HCMV antiviral -61.4, Lassa entry inh 3.98µM, Marburg entry inh inconclusive
O=C(Nc1ccccc1C(F)(F)F)c1ccc(F)c(S(=O)(=O)N2CCc3ccccc3C2)c1	none (no result: HCV inh, Marburg entry inh)
CCc1cccc(NC(=O)COC(=O)c2cc([N+](=O)[O-])ccc2N2CCOCC2)c1	Lassa entry inh inconclusive, HCV inh 10µM, FMDV inh inconclusive, Marburg entry inh inconclusive
